# From the supplement of paper PMC6518042
# System: Pectobacterium parmentieri SCC3193
# Test: DuctApe activity index (growth/respiration on compound as sole nutrient source, blank-subtracted) (activity index (0-3)); higher = stronger utilization of the compound, active = 3 or more
# Settings: nutrient role (plate category): carbon
# Method: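 Biolog Phenotype Microarray plates PM1, PM2A (carbon), PM3 (nitrogen) and PM4 (phosphorus/sulfur) inoculated with P. parmentieri SCC3193 in M9-C minimal salts medium with Biolog dye A, and read in the OmniLog for 46 h. Each well was tested in triplicate and the experiment was run twice. DuctApe computed a blank-subtracted activity index (AV, 0-3) from the mean curves; growth is positive at AV >= 3 and negative at AV <= 2.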
row,SMILES,DuctApe activity index
1,O=C[C@H](O)[C@@H](O)[C@H](O)[C@H](O)COP(=O)(O)O [D-Glucose-6-Phosphate],3 (active)
2,CC(N)=O [Acetamide],0 (inactive)
3,C[C@H](N)C(=O)NCC(=O)O,0 (inactive)
4,O=C(O)C[C@H](O)C(=O)O [L-Malic acid],3 (active)
5,N[C@@H](CC(=O)O)C(=O)O [L-Aspartic acid],3 (active)
6,N[C@@H](CCC(=O)O)C(=O)O [L-Glutamic acid],2 (inactive)
7,O=C(O)CO [Glycolic acid],0 (inactive)
8,OCC(O)CO [Glycerol],3 (active)
9,N[C@H](CO)C(=O)O [D-Serine],0 (inactive)
10,NCC(=O)N[C@@H](CCC(=O)O)C(=O)O,0 (inactive)
11,OC[C@H]1O[C@H](OC[C@H]2O[C@H](OC[C@H]3O[C@H](O[C@]4(CO)O[C@H](CO)[C@@H](O)[C@@H]4O)[C@H](O)[C@@H](O)[C@@H]3O)[C@H](O)[C@@H](O)[C@H]2O)[C@H](O)[C@@H](O)[C@H]1O [Stachyose],3 (active)
12,NCCCC(=O)O [g-Amino-N-Butyric acid],0 (inactive)
13,NC(=O)CC[C@H](N)C(=O)O [L-Glutamine],0 (inactive)
14,CC(C)C[C@H](N)C(=O)O [L-Leucine],1 (inactive)
15,"CC(O)CO (stereo not given) [1,2-Propanediol]",0 (inactive)
16,OC[C@@H](O)[C@H](O)[C@H](O)[C@@H](O)CO [Dulcitol],0 (inactive)
17,CC(C)[C@H](N)C(=O)O [L-Valine],0 (inactive)
18,O=C1CC[C@@H](C(=O)O)O1 [a-Hydroxyglutaric acid-g-Lactone],1 (inactive)
19,O=P(O)(O)OC[C@H](O)CO (racemic) [DL-a-Glycerol Phosphate],3 (active)
20,OC[C@H]1O[C@@](CO)(O[C@H]2O[C@H](CO)[C@@H](O)[C@H](O)[C@H]2O)[C@@H](O[C@H]2O[C@H](CO)[C@@H](O)[C@H](O)[C@H]2O)[C@@H]1O [D-Melezitose],0 (inactive)
21,CC[C@H](C)[C@H](N)C(=O)O [L-Isoleucine],0 (inactive)
22,O=C(O)CC(O)C(=O)O (racemic) [DL-Malic acid],3 (active)
23,NCCCCN [Putrescine],0 (inactive)
24,O=C1CC[C@@H](C(=O)O)N1 [L-Pyroglutamic acid],0 (inactive)
25,OC1OC[C@@H](O)[C@@H](O)[C@@H]1O (stereo partly drawn) [D-Arabinose],1 (inactive)
26,CC(=O)N[C@H]1C(O)O[C@H](CO)[C@H](O)[C@@H]1O (stereo partly drawn) [N-Acetyl-D-Galactosamine],3 (active)
27,CC(=O)N[C@@H]1C(O)O[C@H](CO)[C@@H](O)[C@@H]1O (stereo partly drawn) [N-Acetyl-D-Mannosamine],0 (inactive)
28,CC(=O)N[C@@H](CCC(=O)O)C(=O)O [N-Acetyl-L-Glutamic acid],0 (inactive)
29,OCC1OC(OC2C(CO)OC(O)C(O)C2O)C(O)C(O)C1O [D-Cellobiose],3 (active)

# Same assay, conditions: nutrient role (plate category): nitrogen
row,SMILES,DuctApe activity index
1,CC(N)=O [Acetamide],0 (inactive)
2,C[C@H](N)C(=O)NCC(=O)O,0 (inactive)
3,N[C@@H](CC(=O)O)C(=O)O [L-Aspartic acid],0 (inactive)
4,N[C@@H](CCC(=O)O)C(=O)O [L-Glutamic acid],1 (inactive)
5,N[C@H](CO)C(=O)O [D-Serine],0 (inactive)
6,NCC(=O)N[C@@H](CCC(=O)O)C(=O)O,1 (inactive)
7,NCCCC(=O)O [g-Amino-N-Butyric acid],1 (inactive)
8,NC(=O)CC[C@H](N)C(=O)O [L-Glutamine],2 (inactive)
9,CC(C)C[C@H](N)C(=O)O [L-Leucine],0 (inactive)
10,CC(C)[C@H](N)C(=O)O [L-Valine],0 (inactive)
11,CSCC[C@H](N)C(=O)N[C@@H](C)C(=O)O,0 (inactive)
12,CC[C@H](C)[C@H](N)C(=O)O [L-Isoleucine],0 (inactive)
13,NCCCCN [Putrescine],0 (inactive)
14,OC[C@H]1O[C@@H](n2cnc3c(O)nc(O)nc32)[C@H](O)[C@@H]1O [Xanthosine],0 (inactive)
15,O=C1CC[C@@H](C(=O)O)N1 [L-Pyroglutamic acid],0 (inactive)
16,N [Ammonia],0 (inactive)
17,CC(=O)N[C@H]1C(O)O[C@H](CO)[C@H](O)[C@@H]1O (stereo partly drawn) [N-Acetyl-D-Galactosamine],3 (active)
18,CC(=O)N[C@@H]1C(O)O[C@H](CO)[C@@H](O)[C@@H]1O (stereo partly drawn) [N-Acetyl-D-Mannosamine],0 (inactive)
19,CC(C)[C@@H](N)C(=O)O [D-Valine],0 (inactive)
20,CC(=O)N[C@@H](CCC(=O)O)C(=O)O [N-Acetyl-L-Glutamic acid],0 (inactive)
21,O=c1cc[nH]c(=O)[nH]1 [Uracil],0 (inactive)
